Assay [1] is described as follows: APR_HepG2_MicrotubuleCSK_72hr: Apredica 72-hour HepG2 Assay for Microtubule CSK Stabilty (AID 2282919). To be noted: HepG2 microtubule cytoskeleton, high-content imaging, actives raise or lower the signal. In a few lines: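 HepG2, 72 hr cmpd exposure, 0.39–200 uM (10 pts, duplicate), 0.5% DMSO. 3.7% formaldehyde fix, 0.5% Triton perm, anti-alpha-tubulin/Cy5 plus Hoechst. HCS fluorescence intensity; bidirectional fit vs DMSO baseline; taxol as positive control.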

Assay [2] is described as follows: APR_HepG2_P-H2AX_24hr: Apredica 24-hour HepG2 Assay for H2AX Phosphorylation (AID 2282920). The settings on record: high-content imaging, actives raise or lower the signal. The gist of the method: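 HepG2, 24 hr, cpd 0.39–200 uM (10 conc, duplicate), DMSO 0.5% v/v final. Fix 3.7% formaldehyde, Triton X-100 permeabilize, anti-phospho-H2A.x 1:200 + Hoechst 2 ug/mL. Imaged, bidirectional fit vs DMSO.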

Assay [3] in a line: APR_HepG2_StressKinase_72hr: Apredica 72-hour HepG2 Assay for Stress Kinase (AID 2282921). To be noted: HepG2 stress kinase (phospho-c-Jun) imaging, actives raise or lower the signal. The gist of the method:
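After a 72 h compound treatment spanning 0.39 to 200 uM, formaldehyde-fixed cells are labelled for phosphorylated c-Jun and nuclei, imaged by automated fluorescence microscopy, and activity is fitted in both directions relative to DMSO controls.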

A short description of assay [4]: APR_HepG2_StressKinase_24hr: Apredica 24-hour HepG2 Assay for Stress Kinase (AID 2282922). The settings on record: HepG2 stress kinase (phospho-c-Jun) imaging, actives raise or lower the signal. In a few lines: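 Read-out: phospho-c-Jun immunofluorescence (Cy3 secondary) quantified by high-content imaging at 20x, nuclei defined by Hoechst 33342. Human HepG2 liver cells dosed 24 hr, 0.39–200 uM, DMSO 0.5% v/v; gain or loss of signal fitted relative to DMSO.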

Assay [5] in a line: APR_HepG2_MitoMass_72hr: Apredica 72-hour HepG2 Assay for Mitochondrial Mass (AID 2282924).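 Also: MitoTracker Red CMXRos stain intensity per cell imaged as mitochondrial mass.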 To be noted: high-content imaging, actives raise or lower the signal. In a few lines:
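Read-out: MitoTracker Red fluorescence intensity from automated imaging (20x, six fields per well) in human HepG2 liver cells. Dosing ran 72 hr, 0.39–200 uM, 0.5% DMSO; bidirectional curve fitting versus DMSO baseline.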

A short description of assay [6]: APR_HepG2_NuclearSize_72hr: Apredica 72-hour HepG2 Assay for Nuclear Size (AID 2282925). To be noted: high-content imaging, actives raise or lower the signal. In a few lines: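 Read-out: nuclear diameter from Hoechst 33342 images (ArrayScan, 20x, six fields/well), via cell-cycle image analysis. HepG2 were dosed 0.39–200 uM for 72 hr in 0.5% DMSO. Bidirectional fit relative to DMSO.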

A short description of assay [7]: ATG_CRE_CIS: Attagene CIS-FACTORIAL HepG2 Assay for human cAMP Responsive Element (CRE) binding protein 3 (AID 2282926). The settings on record: HepG2 CRE cis-reporter, Attagene multiplexed mRNA; actives raise or lower the signal. The gist of the method:
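Assay format: transient reporter transfection of HepG2, 24 h treatment, total RNA isolation with DNase I step. Reporter abundance read by fluorescence after PCR and capillary separation; DMSO-normalised gain or loss fitting.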

Assay [8] concerns the target CCAAT/enhancer-binding protein beta (Homo sapiens) (UniProt P17676). Kind of assay: ATG_C_EBP_CIS: Attagene CIS-FACTORIAL HepG2 Assay for human CCAAT/Enhancer Binding Protein (C/EBP) beta (AID 2282927). The settings on record: HepG2 Attagene cis-factorial transcription factor reporter; actives raise or lower the signal. The gist of the method: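 HepG2 transiently transfected with multiplexed reporter units under cis-regulatory promoters reporting endogenous C/EBPb activity. After 24 h exposure, reporter mRNA assayed by RT-PCR, fluorescent labelling, HpaI digestion and capillary electrophoresis; bidirectional fitting versus DMSO.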

Assay [9] is described as follows: ATG_CMV_CIS: Attagene CIS-FACTORIAL HepG2 Assay for human CMV (Internal Marker) (AID 2282928).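 Also: endpoint acts as a background internal control marker rather than a target.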 The settings on record: HepG2 CMV promoter reporter, transcription factor profiling; actives raise or lower the signal. In a few lines: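 24 h chemical treatment, HepG2 with transient multi-reporter transfection; RNA → oligo(dT) RT → PCR → 6-FAM extension → HpaI digest → CE fluorescence. Bidirectional fit, DMSO negative control.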

Assay [10] can be described thus: ATG_DR4_LXR_CIS: Attagene CIS-FACTORIAL HepG2 Assay for human Liver X Receptor (LXR), DR4 submotif (AID 2282929). To be noted: HepG2 Attagene DR4 cis-reporter, mRNA transcription; actives raise or lower the signal. The gist of the method: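 DR4 cis-reporter in HepG2, 24 h exposure. Detection: RT-PCR, 6-FAM labelling, CE fragment analysis. Endpoint fitted bidirectionally, DMSO = baseline.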

Assay [11] concerns the target Aryl hydrocarbon receptor (Homo sapiens) (UniProt P35869). Description: ATG_Ahr_CIS: Attagene CIS-FACTORIAL HepG2 Assay for human Aryl Hydrocarbon Receptor (Ahr) (AID 2282930). The settings on record: HepG2 AhR cis-factorial reporter transcription; actives raise or lower the signal. The gist of the method: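 HepG2 cells transiently transfected with cis-element-driven multiplexed reporter units; endogenous AhR activity read as reporter mRNA 24 h after dosing, via RT-PCR, 6-FAM labelling, HpaI digestion and capillary electrophoresis. Bidirectional fit relative to DMSO.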

A short description of assay [12]: ATG_AP_2_CIS: Attagene CIS-FACTORIAL HepG2 Assay for human Activator Protein 2 (AP-2) (AID 2282932). The settings on record: HepG2 AP-2 cis-reporter, Attagene transcription factor profiling; actives raise or lower the signal. The gist of the method: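 Liver-derived HepG2 line, cis-reporter system measuring endogenous factors; 24 h dosing; reporter mRNA detected by fluorescent RT-PCR and capillary electrophoresis.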

A short description of assay [13]: ATG_BRE_CIS: Attagene CIS-FACTORIAL HepG2 Assay for human Bone Morphogenetic Protein (BMP) Response Element (BRE) (AID 2282933). To be noted: HepG2 BMP response element reporter, Attagene transcription factor profiling; actives raise or lower the signal. The gist of the method:
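Transient MRTU transfection of human HepG2 liver cells; 24 h compound treatment; total RNA isolated, reverse-transcribed, PCR-amplified, 6-FAM labelled, HpaI-cut, capillary electrophoresis. DMSO = negative control/baseline, bidirectional fit.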

For assay [14], the target named is Retinoic acid receptor alpha (Homo sapiens) (UniProt P10276). Description: ATG_DR5_RAR_CIS: Attagene CIS-FACTORIAL HepG2 Assay for human Retinoic Acid Receptor Alpha (RARE), DR5 submotif (AID 2282934). The settings on record: HepG2 Attagene cis-factorial RARE DR5 reporter, mRNA; actives raise or lower the signal. The gist of the method:
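HepG2 cells transiently transfected with multiplexed reporter units; DR5 cis-element drives reporter through endogenous transcription factors. After 24 h dosing, reporter mRNA quantified by RT-PCR, fluorescent labeling, HpaI digestion and capillary electrophoresis; bidirectional fitting versus DMSO.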

Assay [15] addresses Transcription factor E2F1 (Homo sapiens) (UniProt Q01094). Kind of assay: ATG_E2F_CIS: Attagene CIS-FACTORIAL HepG2 Assay for human E2F Transcription Factor 1 (AID 2282935). To be noted: HepG2 Attagene cis-reporter, E2F reporter RNA transcripts; actives raise or lower the signal. In a few lines:
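Liver-derived HepG2 cells expressing transfected promoter-driven reporter units received test chemical for 24 hours. Signal gains or losses were fitted bidirectionally against DMSO.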

The nature of assay [16]: ATG_E_Box_CIS: Attagene CIS-FACTORIAL HepG2 Assay for human Enhancer Box (E-box) (AID 2282936). The settings on record: HepG2 E-box cis-reporter transcription, actives raise or lower the signal. In a few lines: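 In this cell-based setup, HepG2 cells bearing transfected promoter-driven reporter units were exposed to chemicals for 24 h; reporter transcripts were amplified, 6-FAM-labelled, cut with HpaI and sized by capillary electrophoresis.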

Assay [17] is described as follows: ATG_M_61_CIS: Attagene CIS-FACTORIAL HepG2 Assay for M61 Transcription Factor (Internal Marker) (AID 2282937). To be noted: HepG2 Attagene CIS-FACTORIAL M61 internal marker reporter; actives raise or lower the signal. The gist of the method: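 Background-control endpoint: HepG2 cells with cis-regulated reporter constructs, 24 h exposure, reporter mRNA detected via fluorescent primer extension and capillary electrophoresis; values from bidirectional fitting with DMSO baseline.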

Assay [18] can be described thus: ATG_EGR_CIS: Attagene CIS-FACTORIAL HepG2 Assay for human Early Growth Response 1 (EGR1) (AID 2282938). To be noted: HepG2 Attagene CIS-FACTORIAL EGR reporter mRNA; actives raise or lower the signal. In a few lines:
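Endpoint derived by bidirectional fitting versus DMSO vehicle. Method: cis-promoter reporter units transfected into HepG2, 24 h dosing, RNA isolation, RT-PCR with 6-FAM primer extension and HpaI digestion, then capillary electrophoresis fluorescence detection.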

Assay [19] in a line: ATG_AP_1_CIS: Attagene CIS-FACTORIAL HepG2 Assay for human Activator Protein 1 (AP-1) (AID 2282931). To be noted: HepG2 Attagene cis-factorial AP-1 reporter mRNA; actives raise or lower the signal. In a few lines: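 Cis-regulated reporter units transiently expressed in HepG2 report endogenous transcription-factor activity. Signal: reporter mRNA at 24 h, via RT-PCR and fluorescent capillary electrophoresis. Endpoint derived by bidirectional fitting, DMSO as negative control.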

Activity calls are given as the source filed them. The calls were made as follows: active = hit-call score of the fitted dose curve at least 0.9, where 1 is the maximum; inactive = score below 0.9.

Sequence of Aryl hydrocarbon receptor (Homo sapiens) (P35869 whole entry, looked up): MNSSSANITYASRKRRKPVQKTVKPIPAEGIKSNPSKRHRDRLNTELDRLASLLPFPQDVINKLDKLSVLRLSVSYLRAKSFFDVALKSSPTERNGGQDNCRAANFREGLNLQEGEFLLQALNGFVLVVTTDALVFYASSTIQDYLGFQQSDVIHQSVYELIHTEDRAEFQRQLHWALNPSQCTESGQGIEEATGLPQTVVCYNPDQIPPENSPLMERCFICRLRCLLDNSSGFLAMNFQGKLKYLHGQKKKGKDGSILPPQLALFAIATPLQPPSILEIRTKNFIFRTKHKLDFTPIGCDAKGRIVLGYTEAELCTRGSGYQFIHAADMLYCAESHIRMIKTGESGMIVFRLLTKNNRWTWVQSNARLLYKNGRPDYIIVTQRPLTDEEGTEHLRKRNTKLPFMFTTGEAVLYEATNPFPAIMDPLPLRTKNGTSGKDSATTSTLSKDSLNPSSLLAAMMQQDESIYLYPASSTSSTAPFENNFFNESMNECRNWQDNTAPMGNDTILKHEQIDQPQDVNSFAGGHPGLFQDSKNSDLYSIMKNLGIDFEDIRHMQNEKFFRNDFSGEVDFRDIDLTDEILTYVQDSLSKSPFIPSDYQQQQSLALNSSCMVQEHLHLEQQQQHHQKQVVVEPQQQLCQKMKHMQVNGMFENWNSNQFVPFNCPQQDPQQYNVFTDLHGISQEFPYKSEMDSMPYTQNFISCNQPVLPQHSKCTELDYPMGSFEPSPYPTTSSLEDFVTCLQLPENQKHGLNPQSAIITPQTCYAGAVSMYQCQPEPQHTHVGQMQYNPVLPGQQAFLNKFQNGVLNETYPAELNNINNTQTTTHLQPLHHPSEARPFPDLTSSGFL
Sequence of Retinoic acid receptor alpha (Homo sapiens) (P10276 whole entry, looked up): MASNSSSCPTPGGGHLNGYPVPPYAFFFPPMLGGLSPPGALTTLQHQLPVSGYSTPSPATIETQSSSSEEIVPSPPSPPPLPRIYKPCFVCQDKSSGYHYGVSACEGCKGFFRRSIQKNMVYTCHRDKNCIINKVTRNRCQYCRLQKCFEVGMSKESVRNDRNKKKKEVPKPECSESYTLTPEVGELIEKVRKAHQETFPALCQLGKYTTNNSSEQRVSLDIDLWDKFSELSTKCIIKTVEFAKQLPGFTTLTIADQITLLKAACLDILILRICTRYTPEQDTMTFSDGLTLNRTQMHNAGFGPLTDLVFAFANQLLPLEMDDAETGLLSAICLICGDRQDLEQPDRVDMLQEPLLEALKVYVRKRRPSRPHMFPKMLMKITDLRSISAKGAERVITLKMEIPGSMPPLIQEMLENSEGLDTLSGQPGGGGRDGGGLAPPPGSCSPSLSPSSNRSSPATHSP
Sequence of CCAAT/enhancer-binding protein beta (Homo sapiens) (P17676 whole entry, looked up): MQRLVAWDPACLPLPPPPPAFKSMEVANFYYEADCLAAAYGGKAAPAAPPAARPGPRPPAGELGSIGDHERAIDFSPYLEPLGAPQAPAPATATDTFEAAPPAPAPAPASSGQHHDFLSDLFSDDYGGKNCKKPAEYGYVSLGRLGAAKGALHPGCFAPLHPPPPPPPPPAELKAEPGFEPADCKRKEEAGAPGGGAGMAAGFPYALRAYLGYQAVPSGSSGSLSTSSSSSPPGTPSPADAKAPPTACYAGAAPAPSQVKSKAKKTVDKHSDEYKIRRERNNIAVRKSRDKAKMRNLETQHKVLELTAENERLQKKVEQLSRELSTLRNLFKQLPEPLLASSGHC
Sequence of Transcription factor E2F1 (Homo sapiens) (Q01094 whole entry, looked up): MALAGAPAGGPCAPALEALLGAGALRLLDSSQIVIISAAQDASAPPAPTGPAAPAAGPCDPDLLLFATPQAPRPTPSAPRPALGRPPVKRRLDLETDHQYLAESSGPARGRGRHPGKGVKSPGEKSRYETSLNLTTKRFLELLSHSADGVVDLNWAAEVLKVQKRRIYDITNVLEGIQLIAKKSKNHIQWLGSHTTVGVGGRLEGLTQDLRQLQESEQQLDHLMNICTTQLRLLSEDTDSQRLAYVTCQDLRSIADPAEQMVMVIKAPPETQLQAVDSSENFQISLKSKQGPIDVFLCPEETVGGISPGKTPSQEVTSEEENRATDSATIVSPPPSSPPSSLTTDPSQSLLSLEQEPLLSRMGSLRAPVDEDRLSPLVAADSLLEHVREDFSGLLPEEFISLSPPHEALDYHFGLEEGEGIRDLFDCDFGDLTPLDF

Turning to `Clc1cccc(Cl)c1Cl`, the compound was called inactive in assay [1], in [2], in [3], in assay [4], in assay [5] and in assay [6]. The compound was classed as inactive in assay [7], in [8], in assay [9], in assay [10], in assay [11] and in assay [12]. The outcome in assay [13], in assay [14], in [15], in [16], in assay [17] and in [18] was inactive.

Take `O=C(O)COc1cc(Cl)c(Cl)cc1Cl`: the result in assay [7], in assay [8], in assay [9], in assay [10], in assay [11] and in assay [19] was inactive. In addition, the compound was called inactive in assay [12], in [13], in assay [14], in assay [15], in assay [16] and in [17]. For the same compound, the call in assay [18] was inactive.

For `Clc1cccc(Cl)c1`, the compound was classed as inactive in assay [1], in assay [2], in assay [3], in assay [4], in assay [5] and in assay [6]. Further, the compound was called inactive in assay [7], in assay [8], in [9], in [10], in assay [11] and in assay [12]. In addition, the outcome in assay [13], in assay [14], in [15], in assay [16], in assay [17] and in [18] was inactive.

For `O=C(N[C@H]1CN2CCC1CC2)c1ccc2c(c1)OCCO2`, the compound was called inactive in [1], in assay [2], in assay [3], in assay [4], in assay [5] and in [6]. In addition, the call in assay [7], in assay [8], in [10], in assay [11], in assay [19] and in [12] was inactive. Further, the compound was classed as inactive in assay [13], in [14], in assay [15], in assay [17] and in assay [18]. The AC50 in assay [16] is 72.7 µM (active).

With `CC1(C)[C@H](/C=C2\CCSC2=O)[C@@H]1C(=O)OCc1coc(Cc2ccccc2)c1`, the outcome in assay [7], in assay [8], in [9], in assay [11], in [12] and in [13] was inactive. Further, the outcome in assay [14], in assay [15], in assay [16] and in [17] was inactive. The AC50 in assay [10] was 17.9 µM (active); in [19], 144 µM (active); in assay [18] it was 19 µM (active).

As for `CCCCCCCCCCCCBr`, the compound was classed as inactive in assay [7], in assay [8], in assay [9], in [11], in assay [19] and in assay [12]. Moreover, the compound was classed as inactive in [13], in [14], in assay [15], in assay [16], in assay [17] and in assay [18]. Also, the AC50 in [10] was 48.2 µM (active).

In the case of `CCCCCCCCBr`, the result in [7], in assay [8], in assay [9], in assay [10], in assay [11] and in assay [19] was inactive. Further, the result in assay [12], in assay [13], in [14], in assay [15], in [16] and in [17] was inactive. The result in assay [18] was inactive.

As for `OC(Cc1ccccc1Cl)(Cn1cncn1)C1(Cl)CC1` (centres undefined), the outcome in assay [7], in assay [8], in [9], in assay [10], in assay [11] and in [19] was inactive. Also, the compound was classed as inactive in assay [12], in assay [13], in [14], in assay [15], in assay [16] and in assay [17]. Besides, the AC50 in [18] was 47.6 µM (active).

As a reminder, the AC50 is the concentration giving half of the maximal activity seen.
